Holding throughout (assay type): functional
Experiment [1] relates to Plasmodium falciparum. The experiment can be described thus: GSK_TCMDC: Inhibition of Plasmodium falciparum 3D7 in whole red blood cells, using parasite LDH activity as an index of growth. Test compounds present at 2uM.
The test system of experiment [2] is Plasmodium falciparum. The experiment can be described thus: GSK_TCMDC: Inhibition of Plasmodium falciparum Dd2 in whole red blood cells, using parasite LDH activity as an index of growth. Test compounds present at 2uM.
The next experiment deals with HepG2. The experiment can be described thus: GSK_TCMDC: Percent inhibition of human HepG2 cell line. Test compounds present at 10uM.

By Inhibition is commonly meant how much of the control response was suppressed. A higher Inhibition goes with a strong effect. On to `CC(C)Cc1ccc(N2CCN(CCCCNC(=O)c3ccc(NC(=O)c4cc(C(F)(F)F)cc(C(F)(F)F)c4)cc3)CC2)cc1`, for which the values for the Inhibition in the experiment on Plasmodium falciparum [1], in the experiment on Plasmodium falciparum [2] and in the experiment on HepG2 were 100%, 100% and 15%, respectively.

Take `Nc1ccnc(N2CCC(CCOc3cc(C(F)(F)F)nc4c(C(F)(F)F)cccc34)CC2)c1`: the Inhibition with Plasmodium falciparum [1] stood at 98%; with Plasmodium falciparum [2] it was 17%; in the experiment with HepG2, 35%.

Take `CN1CCN(c2ccnc3ccc(NC(=O)N(C)c4ccc(Cl)c(Cl)c4)cc23)CC1`: the Inhibition with Plasmodium falciparum [1] stood at 100%; with Plasmodium falciparum [2], 85%; with HepG2, 5%.

Regarding `Cc1cc(Br)cnc1CCCCNc1cc(=O)c2ccccc2[nH]1.Cl`, the figures for the Inhibition in the experiment on Plasmodium falciparum [1], in the experiment on Plasmodium falciparum [2] and with HepG2 were 91%, 64% and 0%, respectively.

For `Cl.c1ccc2c(NCCCCCCCCCNc3ccnc4ccccc34)ccnc2c1`, the Inhibition in the experiment with Plasmodium falciparum [1] was 100%; in the experiment on Plasmodium falciparum [2], 100%; with HepG2 it was 57%.

`Cc1noc(C)c1-c1cccc(CNCc2ccc(-c3cccc(-c4nc5ccccc5[nH]4)c3)cc2)c1.O=C(O)C(F)(F)F`: the Inhibition is recorded as 100% in the experiment on Plasmodium falciparum [1], 57% with Plasmodium falciparum [2] and 50% in the experiment on HepG2.

For the compound `CC(=O)Nc1cccc(C(=O)Nc2cccc(-c3csc(-c4nc5ccccc5[nH]4)c3)c2)c1`, the Inhibition amounted to 96% with Plasmodium falciparum [1], 97% in the experiment on Plasmodium falciparum [2] and 39% in the experiment on HepG2.

As for `COc1ccc(C(=O)CCC(=O)N(Cc2ccc(-c3ccc(CNCCc4ccc(S(C)(=O)=O)cc4)cn3)cc2)C(C)CN(C)C)cc1F.O=C(O)C(F)(F)F` (stereo not given), the Inhibition is listed as 98% with Plasmodium falciparum [1], 85% with Plasmodium falciparum [2] and 13% with HepG2.

In the case of `CCOc1ccc2c(=NN=Cc3ccccc3F)cc(C)[nH]c2c1`, the Inhibition with Plasmodium falciparum [1] was 100%; in the experiment with Plasmodium falciparum [2] it was 77%; with HepG2 it was 0%.

For the compound `OC(CNCc1ccccc1OCc1ccccc1)c1cccc(C(F)(F)F)c1` (stereo not given), the Inhibition with Plasmodium falciparum [1] turned out to be 99%; in the experiment with Plasmodium falciparum [2], 99%; with HepG2, 12%.

(Values after ChEMBL document CHEMBL1157539, “Thousands of chemical starting points for antimalarial lead identification” (Nature, 2010).)
